# The list is not random: actives were taken first. Their share in the collection is about 11%.
# VACV mCherry inh – qHTS for Stage-Specific Inhibitors of Vaccinia Orthopoxvirus: mCherry Reporter Primary qHTS; Vaccinia virus mCherry reporter infection, fluorescence; Potency, µM (highest dose often 36.5 µM), inactives show top-dose activity change, negative = inhibition, hits mostly inhibitors; 310,000 tested, 0.63% active; calls by dose curve; tested in A549 cells; also: % is scaled to controls: 0 for no effect and ±100 for the full control effect; nearly all actives have a fitted effect of over 35% in size
# NS1 inh – qHTS Assay for Inhibitors of Influenza NS1 Protein Function | Potency, µM (doses to about 46.1 µM), inactives show at the highest dose activity, positive = more growth | 270,000 tested, 0.4% active | AID 2326, 2010; calls by dose curve; also: actives are rising curves; nearly all actives have a fitted effect of over 50% in size
#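 In this qHTS, NS1 from influenza A is expressed in budding yeast, where it slows growth. Cells are switched from glucose to 2% galactose medium (pH 6.0, -URA), treated with compound, and growth recovery is read at OD600.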
# Pf growth 96h – Primary qHTS for delayed death inhibitors of the malarial parasite plastid, 96 hour incubation. P. falciparum luciferase reporter growth, 96 h. Potency, µM (doses to about 28.7 µM), for the others: at the top dose activity change, negative = inhibition, most hits filed as inhibitors. 320,000 tested, 6.9% active. AID 504834, 2011; also: % is scaled to controls: 0 for no effect and ±100 for the full control effect
#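 Luminescence readout: decreased luciferase signal marks inhibited growth of reporter-expressing P. falciparum in infected red cells (2% hematocrit, 0.05% parasitemia final), exposed to compound two generations (96 h, 37 C, 5% CO2).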
# Vaccinia Venus – qHTS for Stage-Specific Inhibitors of Vaccinia Orthopoxvirus: Venus Reporter Primary qHTS | Vaccinia virus Venus reporter expression, fluorescence | Potency, µM (top dose mostly 36.5 µM), inactives show at the top dose activity change, negative = inhibition, most hits filed as inhibitors | 330,000 tested, 0.46% active; calls by dose curve; tested in A549 cells; also: % is scaled to controls: 0 for no effect and ±100 for the full control effect; nearly all actives have a fitted effect of over 30% in size
# HCV inhibitor – qHTS Assay for Inhibitors of Hepatitis C Virus (HCV). Huh7.5.1 HCVcc-Cre infection, luciferase reporter, 44 h. Potency, µM (top dose mostly 41.8 µM), for the others: at the top dose activity change, negative = inhibition, hits mostly inhibitors. 340,000 tested, 3.4% active. AID 651820, 2012; also: % is scaled to controls: 0 for no effect and ±100 for the full control effect
#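 Cells seeded at 1,000/well and cultured 4 h, then compounds added followed by HCVcc-Cre virus (~0.5 moi). After 44 h further culture, luciferase substrate was added, plates held 15 min at room temperature, and luminescence read for 15 sec.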
# Pf growth 48h – Primary qHTS for delayed death inhibitors of the malarial parasite plastid, 48 hour incubation. P. falciparum luciferase growth in erythrocytes, 48 h. Potency, µM (doses to about 28.7 µM), for the others: at the highest dose activity change, negative = inhibition, hits mostly inhibitors. 310,000 tested, 5.9% active. AID 504832, 2011; also: % is scaled to controls: 0 for no effect and ±100 for the full control effect
#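 Parasite viability was followed by luminescence of a genomically integrated firefly luciferase. Cultures held 0.1% parasitemia at 2% hematocrit (final), incubated under 5% CO2 at 37 C.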
# An asterisk follows results filed as active; i = inactive; ? = inconclusive; · = no result given; [ ] = another dose, or the depositor's remark. Unless noted, calls follow the shape of the dose curve; as a rule, active = well fitted inhibition curve with a large enough effect; inconclusive = small, poorly fitted or top-dose-only effect, or another doubt; inactive = no such curve, though single readings can be large or run the other way. Potency is read from the fitted curve at half-maximal effect.
SMILES,VACV mCherry inh,NS1 inh,Pf growth 96h,Vaccinia Venus,HCV inhibitor,Pf growth 48h
CCCS(=O)(=O)NC(=O)C1(C)CCN(C(=O)COCc2ccccc2)C1 (stereo not drawn),9.6%,·,·,9.3%,·,·
CCN(CC)C(=O)CSc1nnc2ccc3ccccc3n12,-7.1%,·,·,-4.4%,·,·
COc1ccc(-c2c(C#Cc3ccsc3)c3cc(-c4ccc5c(c4)OCCO5)ccc3n2C)cc1,-14.5%,·,·,2.1%,11.0%,·
COc1ccccc1-c1noc(-c2cc(OC)c(OC)c(OC)c2)n1,·,-35.1%,?,·,?,-25.8%
COc1cccc(NC(=S)NCc2ccc3c(c2)cc(C)n3C)c1,-8.6%,·,-124.7%,-26.5%,?,-19.0%
Cc1ccc(C(=O)Nc2ccccc2C(=O)O)cc1S(=O)(=O)NCc1ccccc1,·,?,95.6%,·,7.9%,9.7%
CCC(C(=O)NCCC(C)C)n1ccc2cc(S(=O)(=O)N3CCCCC3)ccc21 (stereo not drawn),i[7.34 µM],17.1%,36.4%,0.0%[7.34 µM],10µM*,11.7µM*
C(=C\c1ccccn1)/c1ccccn1,-3.8%,4.3%,130.0%,-1.0%,-17.9%,120.9%
Cc1ccc(C)c(CNC(=O)Nc2ccccc2)c1,14.3%,1.4%,136.2%,-9.0%,-8.0%,117.4%
COC(=O)c1sc(NC(=O)c2ccc([N+](=O)[O-])o2)c(C#N)c1C,·,-50.4%,?,·,11.2µM*,45.2%
Cc1cc(C)nc(NC(=S)NC(=O)c2ccccc2)n1,-9.2%,22.6%,0.928µM*,-4.4%,3.5%,15.1%
COC(=O)c1c(F)c(F)c(N2CCOCC2)c(F)c1F,-13.5%,-32.4%,0.5%,-3.9%,13.9%,4.4%
COc1ccc(NS(=O)(=O)c2ccc3c(c2)Cc2ccccc2-3)cn1,-10.0%,-105.1%,55.8%,-18.0%,2.82µM*,25.1%
C=Cc1ccc(Cn2c(=O)n(-c3ccccc3C)c(=O)c3c4c(sc32)CN(C(C)=O)CC4)cc1,-34.4%,·,·,-25.1%,·,·
CCCN1C/C(=C/c2ccc3c(c2)OCO3)C(=O)/C(=C/c2ccc3c(c2)OCO3)C1,?,10.8%,1.85µM*,?,?,0.0%
CCOP(=O)(c1ccccc1)C(O)c1ccc(F)cc1 (stereo not drawn),-13.8%,4.4%,7.38µM*,-9.8%,4.2%,-5.4%
O=C(COC(=O)CCc1c[nH]c2ccccc12)Nc1ccccc1C(F)(F)F,·,·,31.0%,·,-18.3%,-16.8%
CCCn1c(C(CO)Nc2nc(-c3cccc(Br)c3)cs2)nc2ccccc21 (stereo not drawn),?,-90.6%,5.86µM*,?,?,?
COC(=O)c1ccc(-c2ccco2)n1Cc1nc(-c2ccc(OC)c(OC)c2)oc1C,·,25.0%,·,-14.5%,?,13.1µM*
CCOc1ccccc1OCCCC(=O)NC1CCCc2ccccc21 (stereo not drawn),-26.1%,-4.0%,?,-22.1%,12.1%,-12.9%
COc1ccc(C2=Nc3ccccc3OC2)cc1,?,-35.6%,54.7%,?,5.9%,·
COc1coc(C(O)CN)cc1=O (stereo not drawn),-19.9%,12.7%,7.9%,-0.8%,5.7%,-8.1%
CCOC(=O)c1c(SCC(=O)Nc2nc3ccccc3s2)nc(=O)[nH]c1C,-4.8%,·,·,-11.3%,·,·
CCOc1cc(/C=N/O)ccc1OCc1ccc(F)cc1,i,-3.2%,3.7µM*,-22.3%,7.08µM*,26.3%
CCCCC(=O)NC(c1cccc([N+](=O)[O-])c1)c1c(OC(C)=O)ccc2ccccc12 (stereo not drawn),28.2µM*,1.9%,46.1%,?,?,0.828µM*
SMILES,VACV mCherry inh,NS1 inh,Pf growth 96h,Vaccinia Venus,HCV inhibitor,Pf growth 48h
COc1ccc(/C=C(\NC(=O)c2ccccc2)C(=O)N2CCC(C)CC2)cc1,?,·,-65.4%,-1.1%,-4.5%,13.1µM*
CC1=C(C(=O)OC2CCCCCCC2)C(c2cc3c(cc2Br)OCO3)CC(=O)N1 (stereo not drawn),·,?,·,·,?,10.4µM*
Cc1cc(=O)c2cc(C(=O)c3ccccc3)ccc2[nH]1,i,-5.8%,?,-17.0%,-21.8%,13.1µM*
O=C(CSc1nnc(COc2ccccc2)n1Cc1ccco1)c1ccc(F)cc1,·,-10.4%,13.1µM*,·,-29.4%,11.7µM*
COc1cc(NC(=O)CC2C(=O)N(c3cccc(C)c3)C(=O)N2Cc2cccs2)cc(OC)c1 (stereo not drawn),-4.8%,·,·,-7.3%,·,·
O=C(CNS(=O)(=O)c1ccccc1)OCC(=O)c1ccc(OC(=O)c2ccccc2)cc1,·,-0.7%,-1.0%,·,24.0%,6.7%
CCOC(=O)C1(Cc2ccc(Cl)cc2)CCN(Cc2cn(CC)nc2C)CC1,·,-5.4%,-25.6%,·,?,-13.9%
Cc1ccc(C(=O)Cn2c(NCCO)nc3ccccc32)cc1,·,-3.1%,?,-18.0%,-2.2%,45.7%
C=C1CCC2C(C)(C)[C@H](O)CC[C@@]2(C)[C@@H]1COc1cc(=O)oc2ccccc12 (stereo partly drawn),-10.8%,-1.0%,14.7µM*,?,-7.9%,?
O=C(COC(=O)c1cnc(Cl)c(Cl)c1)NCc1cccs1,5.0%,-1.0%,15.2%,4.6%,12.4%,0.0%
O=C(OCc1c(Cl)cccc1Cl)c1ccncc1,i,-10.0%,11.7µM*,-4.8%,-4.2%,?
COC(=O)c1sc(N)c(C(=O)OC)c1Cn1ncc(Cl)c(Cl)c1=O,?,1.8%,8.28µM*,-8.8%,11.2µM*,13.1µM*
Fc1ccc(Br)cc1C1C=C(c2ccc(Br)s2)Nc2ncnn21 (stereo not drawn),?,-4.5%,131.1%,-13.0%,?,-6.6%
COC(=O)c1ccccc1NC(=S)NC(NC(=O)c1ccccc1[N+](=O)[O-])C(Cl)(Cl)Cl (stereo not drawn),·,0.8%,7.38µM*,·,-3.8%,4.7%
COc1cccc(/C=N/NC(=O)c2[nH]c(C)c(C(=O)N/N=C/c3cccc(OC)c3)c2C)c1,-16.9%,-0.2%,?,-11.8%,10µM*,43.3%
O=C(NCc1ccccn1)c1ccc(OC2CCN(Cc3ccccc3O)CC2)cc1,-3.0%,-8.2%,?,-16.3%,·,?
COCCCn1c(=O)c2sccc2n2c(CCCC(=O)N3CCN(c4ccccn4)CC3)nnc12,·,10.0%,46.5%,·,-2.1%,?
COc1ccc(-c2c(C#Cc3ccsc3)c3ccccc3n2C)cc1,?,?,3.29µM*,?,?,?
CCN(CC)CCn1c(NS(=O)(=O)c2ccc(C)cc2)nc2ccccc21,-1.6%,·,10.4µM*,-19.9%,9.7%,-17.6%
Cc1cccc(C)c1NC(=O)COC(=O)CCc1c[nH]c2ccccc12,·,·,6.57µM*,·,-0.5%,3.7µM*

# Screening results (PubChem BioAssay)
